Reference: the supplement of paper PMC3334620
The full ranking holds about 33,000 sequences; the median of “E-score (-0.5 to 0.5)” is about -0.016, and the highest 2% start at about 0.31. For the sample, the highest values were picked, then their nearest neighbours and some sequences at random.

target: Cst6 (UniProt P40535); assay: PBM E-score (8-mer binding enrichment) (E-score (-0.5 to 0.5)); higher = stronger / more preferred TF binding; details: protein concentration: 200 nM; construct: GST-DNA-binding domain
How it was run: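 Yeast transcription factors, full-length or as DNA-binding domains, were expressed with a GST tag using PURExpress in vitro transcription/translation. At about 100-200 nM they were applied to universal all-10-mer Agilent arrays, double-stranded by primer extension on fresh or once-stripped slides. Fluorescent anti-GST detected bound protein, and masliner normalised the scans. E-scores for ungapped eight-base words, pooled with reverse complements, came from the Universal PBM Analysis Suite.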

UniProt P40535, sequence (P40535 whole entry, the tested form may be a part): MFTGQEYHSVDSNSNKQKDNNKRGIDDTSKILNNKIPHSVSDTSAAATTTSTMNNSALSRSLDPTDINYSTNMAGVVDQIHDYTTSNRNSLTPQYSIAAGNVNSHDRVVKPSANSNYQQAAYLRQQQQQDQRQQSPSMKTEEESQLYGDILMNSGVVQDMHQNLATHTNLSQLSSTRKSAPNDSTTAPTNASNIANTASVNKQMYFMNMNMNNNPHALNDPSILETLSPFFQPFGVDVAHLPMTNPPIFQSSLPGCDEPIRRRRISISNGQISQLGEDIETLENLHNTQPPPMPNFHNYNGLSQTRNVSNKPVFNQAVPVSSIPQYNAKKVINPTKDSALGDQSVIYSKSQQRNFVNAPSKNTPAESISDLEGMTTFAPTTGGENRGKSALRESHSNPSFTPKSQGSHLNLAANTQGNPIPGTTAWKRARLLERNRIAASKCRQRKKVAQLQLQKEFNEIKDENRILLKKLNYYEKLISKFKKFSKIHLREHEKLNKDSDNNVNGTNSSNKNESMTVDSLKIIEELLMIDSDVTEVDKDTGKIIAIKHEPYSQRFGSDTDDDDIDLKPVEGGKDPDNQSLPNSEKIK

Sequence | PBM E-score
GCCGTGAA | 0.184
CTATTTAA | -0.0505
ATTGAGCG | -0.0477
AGAGCCCA | -0.263
GAAGCTGC | -0.117
GTGAGTTA | 0.0284
ATTCGATG | 0.105
AGTCATAC | 0.144
GCTTCCTA | -0.0171
TCAGAGGA | -0.193
ATTGCGTC | 0.34
AATCACCA | 0.169
AGTCATCA | 0.0814
AAACAGGC | -0.0905
CCATGACG | 0.457
CCGTCACG | 0.176
ATCTAGGA | -0.0727
ATCAGTGA | 0.136
GTCACTTA | 0.331
AATCATAC | 0.239
AGTCTAGA | -0.124
CTTAGCAA | -0.0618
AAGTAAGT | 0.116
GAACGGCC | -0.183
AGTCCCTG | -0.223

Sequence | PBM E-score
GTTATAAA | 0.269
ATTTTACC | 0.264
ACACGTCG | -0.0793
TGAACCAA | 0.184
AATGTAAA | 0.258
CCTTATGA | 0.159
AGTCATTA | 0.0194
CCAGTGCA | -0.185
CAACCAAG | 0.0364
AGAAAAGG | 0.0591
AGATTACG | 0.386
ACTCATTC | 0.103
ACTCGCCA | -0.037
AATCCACC | -0.121
AACTCTGT | 0.0458
GGGACGAA | -0.214
CATGAGAG | 0.0742
TCATAACA | 0.311
CATCACCA | 0.372
CCATATTA | 0.0718
AAACCATG | -0.0483
ATGTCATA | 0.442
CAAAGGTG | -0.0715
CAATGAAA | 0.153
CCGGATTC | -0.172

Sequence | PBM E-score
CTATATTC | 0.0369
AGGATACC | -0.251
GGATATCA | -0.0151
ACGTTACC | 0.179
GAAAGCGC | -0.00012
CTCCTTTA | -0.251
AAGTACCT | -0.196
AACAAGAA | 0.237
CGGAGATC | -0.205
AGTCACTC | -0.033
CCGCCGGA | -0.149
ACTATTGA | 0.202
AGGCCCAC | -0.378
CCTCATTC | -0.0459
ATCATTGC | 0.188
AGGGGTTC | -0.327
AACGGCAC | 0.343
AGGAGCGG | -0.207
CACGTCCC | -0.216
AAGATTAC | 0.127
AGGCCGTA | 0.0502
AGACAAGG | -0.181
AGCGCCGC | 0.309
ACTGATAT | 0.109
TCAGGAAA | 0.053

Sequence | PBM E-score
AAATTATA | 0.278
CAATTACC | 0.138
CCAGACCG | -0.0843
GCGCGGCA | 0.264
TACGTATA | 0.328
ACATGACA | 0.274
CATTACGC | 0.219
CAGGTTAG | -0.116
CAAAATTA | 0.233
GCTCAATA | 0.0653
AGTGACCA | -0.105
AGTCACAG | -0.0682
CACGCCCA | -0.21
ATCATATA | 0.299
ATGACGGC | 0.365
CGACATCG | -0.122
GTCTGGGA | -0.281
ATTGCTCA | 0.192
AATTATGG | 0.0357
CATATCCC | 0.0321
AATTATCA | 0.356
ATATGTCA | 0.404
GACGTAAC | 0.46
CACCGTTC | -0.0919
AAATAATG | 0.312

Sequence | PBM E-score
CTATTAAA | 0.192
TCACGTGA | 0.1
TGCCTAAA | 0.0602
ATGACACG | 0.256
ATTGCGTG | 0.154
GTAATTAA | 0.188
GCTAACCC | -0.223
ACATCCGT | 0.0894
ACTCATAG | 0.152
AGATGTAA | 0.27
AGACGTTA | 0.0355
CGTGACGC | 0.436
AAGCACGT | 0.0741
AGTCACGC | -0.07
AATTTTTA | 0.228
GACTATCA | -0.104
CATCATCC | 0.345
CACGTACA | -0.0529
ATAATTTA | 0.304
GGACGGAA | -0.119
GACGGGTA | -0.0938
CTAATGGA | -0.085
ACATCATC | 0.462
CAGGGCGA | -0.00562
ACGGTCTA | -0.0035

Sequence | PBM E-score
GAAAAAAA | 0.258
AGATGACA | 0.283
CAACGTTA | 0.119
AATGATAT | 0.322
CATTCCAG | -0.0492
ATTGAGGG | -0.186
CGAATGAC | 0.348
AGACCGTC | -0.127
TAATGTCA | 0.356
GGGCTGGA | -0.295
GTTTAATA | 0.202
ATAAAAAA | 0.234
GCCCAGGC | -0.318
GCCGCGGC | 0.31
CCTGATGC | 0.0754
ACGGTCTG | -0.189
AGATGACC | 0.0152
TATTACGA | 0.283
CCGTCATC | 0.385
GACGCGGC | 0.318
CTGCCGCA | 0.0518
AGCATCAT | 0.251
AGTGACGC | 0.438
AATGATAC | 0.316
ATGCGGCA | 0.312

Sequence | PBM E-score
CAAGGCGG | 0.00218
CAGATGAC | 0.383
CGTAATCC | 0.3
CGGCGTCC | 0.113
AAGTGAAA | 0.193
ACATATTA | 0.312
GAGCACCA | -0.219
ACATCAGA | 0.16
ATTACGTC | 0.485
CTAATATA | 0.302
CTGTAAGA | 0.0332
ACGGATAC | 0.115
ATGACATG | 0.351
ACTACCCT | -0.111
AAAATGAA | 0.155
CATCATTA | 0.327
AAAATAAC | 0.178
CACGTCTC | -0.097
ACCAACTC | -0.0108
GGGTTAAA | -0.06
CCAGGCGA | -0.317
CAAAAGAA | 0.239
CAGGCATC | -0.213
AGCTTTAA | 0.127
ATTAGGTA | 0.261

Sequence | PBM E-score
CTGATTAA | 0.161
AAGAACAG | 0.0582
GGTAATAA | 0.247
GCTAGTAA | 0.0344
GAATGTCA | 0.206
CCCAAAAC | 0.105
CTACGTAA | 0.451
CGATATAA | 0.225
GCGCTCAA | -0.165
GCGTTAAA | -0.0116
ATCTCATG | -0.00941
AATATGTC | 0.319
CCAAACTC | -0.0716
TCATATAA | 0.305
CGAACGAA | 0.0744
CGTAATAC | 0.366
GCCCACGC | -0.238
GAGCCAGC | -0.299
CTTCTTAC | -0.0252
ATGATGCC | 0.347
TATCGTGA | 0.0604
CCTCACGC | 0.22
CGCGGCGA | 0.27
AAGATGAC | 0.345
AAGAGGAC | -0.249

Sequence | PBM E-score
CCGTAAAC | 0.0456
TAATTTAA | 0.287
GAATATTA | 0.188
TCTCATCA | 0.181
TAAAGTCA | 0.0375
AGGTAAAT | 0.0678
ACTCATCA | 0.00088
AGGGAAGG | -0.28
GAAATTAA | 0.334
TAAATTAA | 0.127
AACGTCAC | 0.488
ATTTGCTA | 0.156
GCCGCACC | 0.226
GGCCTGAA | -0.122
CCTGACAC | 0.029
CCGATAGA | -0.124
AGCTTGGA | -0.274
CTCCTGGC | -0.195
CTTTCTGC | 0.0175
CCGGCCAA | -0.232
CCTAGCGA | -0.296
CGTCAGAC | 0.287
AACTGAGC | -0.152
ACGCCGAC | 0.0423
ACACTCCC | -0.177

Sequence | PBM E-score
CACGGCAG | 0.142
CTAATCAA | 0.205
GAGTATGA | 0.169
GACAGAAA | 0.311
AAAATTAA | 0.115
CTTACGTA | 0.466
GCATAATA | 0.227
GTAATATA | 0.354
TATACCGA | 0.00086
AGCGTCAT | 0.423
AACGTCTG | 0.0755
AGTACGTA | 0.267
AAGCCTTA | -0.0547
ATGTCAGA | 0.221
GGGCGGGA | -0.0359
AATAATTC | 0.205
ACTGACGA | 0.201
CACGTCAG | 0.449
CGTCACCA | 0.484
CTGCATCC | -0.101
CAAAGCTA | 0.0247
CCCGTCAG | -0.282
ATACGGTG | 0.104
AGGTATGC | 0.111
GGGGCTTA | -0.346

Sequence | PBM E-score
GTCACATA | 0.245
GTACGCAA | 0.0898
ACATCAGT | 0.218
GTCGTCAA | 0.147
ATCCCGTG | 0.0123
CGTTCTTA | 0.0793
AGTGACAA | 0.169
ATGTAAAC | 0.269
ATGAGCCG | 0.0382
ATAATGAT | 0.334
CGAAGTCA | 0.0581
TGACGGCA | 0.371
CCGATGAG | -0.087
AGTCGCAG | -0.192
ACGGTGAC | 0.307
TACGTCAA | 0.484
ATATGTCC | 0.121
GCTACGTA | 0.213
GGCGATTA | 0.188
GCATCACC | 0.231
AACCTAAT | -0.0438
CCGATCTC | -0.145
AATTACGG | 0.183
AATGACTA | 0.041
ATACAGGC | -0.121

Sequence | PBM E-score
ACCATGAA | 0.0849
ACCTTCAA | -0.00754
CGGATGAC | 0.321
GGTATGAC | 0.191
AGTCTCCC | -0.308
CTGCTCCC | -0.174
CCTTGGCA | -0.209
AGGTCACG | 0.0374
ATGACTCA | 0.309
ACCATGAT | 0.146
ACACGGAC | -0.00107
CAATATTA | 0.215
ATTTCGAG | 0.0911
ACTACCTC | 0.0105
CGAAAAGA | 0.313
CATAGACC | -0.13
CCCAATCG | -0.0318
ACCGTTCG | 0.0621
AAGCTAAG | -0.252
ACCATGAC | 0.395
CTAGCTAG | -0.074
ATGTCACC | 0.465
AAAGGCAC | 0.189
AATCAGAA | 0.00689
AGGTCATC | 0.231

Sequence | PBM E-score
AAGTACCC | -0.275
CTTGACGC | 0.214
AACGCCGC | 0.361
CAATATTG | 0.306
ACCGGATA | -0.0988
ATATCATC | 0.337
TCATTACA | 0.368
AAACATCA | 0.268
TAATGATA | 0.387
ATCGTCAC | 0.401
AGATGACG | 0.473
ACGCTCAT | 0.114
GAGTCACC | 0.0602
CGGCCTCA | -0.0129
AAACAAAA | 0.219
AGCTGACG | 0.359
CCCATGAA | -0.00568
ACTGGTTA | 0.0197
GGACATAA | 0.0407
CGGACATC | -0.196
CCAGCTCA | -0.146
AATCGGGT | 0.191
AGCCGACC | -0.292
GGGATGTA | -0.0844
ACATGTCA | 0.275

Sequence | PBM E-score
ATTTGTTA | 0.22
CAAGACCC | -0.197
CCTCGTCC | -0.35
ACGTAAAG | 0.306
GTCATTGA | 0.391
AATTCGCT | 0.238
GATAGCGC | -0.152
ACATCATA | 0.443
GCGTCAGA | 0.313
CTAATTTC | 0.128
CTAAGACA | 0.0903
AGTTGACA | 0.191
CATAGAGG | -0.0937
ACTTGCCC | -0.215
TGCGCCAA | -0.0304
GGACAAAA | 0.106
AATTCAAA | 0.23
CGCGGCAA | 0.134
GAGATTAA | 0.0823
